pCIP destab: compounds decreasing mouse p/CIP protein stability | Q05BA5 | F442A p/CIP-EGFP cells, EGFP fluorescence, 16 h | decrease of EGFP signal, % at 10 µM | 0.01% of 290,000 active;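 active = EGFP signal decrease of at least 30% at 10 µM or well 3 SD below plate mean, unless failing retest; inactive = the rest, including hits failing retest or dose response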
Target sequence (Q05BA5 1-1403): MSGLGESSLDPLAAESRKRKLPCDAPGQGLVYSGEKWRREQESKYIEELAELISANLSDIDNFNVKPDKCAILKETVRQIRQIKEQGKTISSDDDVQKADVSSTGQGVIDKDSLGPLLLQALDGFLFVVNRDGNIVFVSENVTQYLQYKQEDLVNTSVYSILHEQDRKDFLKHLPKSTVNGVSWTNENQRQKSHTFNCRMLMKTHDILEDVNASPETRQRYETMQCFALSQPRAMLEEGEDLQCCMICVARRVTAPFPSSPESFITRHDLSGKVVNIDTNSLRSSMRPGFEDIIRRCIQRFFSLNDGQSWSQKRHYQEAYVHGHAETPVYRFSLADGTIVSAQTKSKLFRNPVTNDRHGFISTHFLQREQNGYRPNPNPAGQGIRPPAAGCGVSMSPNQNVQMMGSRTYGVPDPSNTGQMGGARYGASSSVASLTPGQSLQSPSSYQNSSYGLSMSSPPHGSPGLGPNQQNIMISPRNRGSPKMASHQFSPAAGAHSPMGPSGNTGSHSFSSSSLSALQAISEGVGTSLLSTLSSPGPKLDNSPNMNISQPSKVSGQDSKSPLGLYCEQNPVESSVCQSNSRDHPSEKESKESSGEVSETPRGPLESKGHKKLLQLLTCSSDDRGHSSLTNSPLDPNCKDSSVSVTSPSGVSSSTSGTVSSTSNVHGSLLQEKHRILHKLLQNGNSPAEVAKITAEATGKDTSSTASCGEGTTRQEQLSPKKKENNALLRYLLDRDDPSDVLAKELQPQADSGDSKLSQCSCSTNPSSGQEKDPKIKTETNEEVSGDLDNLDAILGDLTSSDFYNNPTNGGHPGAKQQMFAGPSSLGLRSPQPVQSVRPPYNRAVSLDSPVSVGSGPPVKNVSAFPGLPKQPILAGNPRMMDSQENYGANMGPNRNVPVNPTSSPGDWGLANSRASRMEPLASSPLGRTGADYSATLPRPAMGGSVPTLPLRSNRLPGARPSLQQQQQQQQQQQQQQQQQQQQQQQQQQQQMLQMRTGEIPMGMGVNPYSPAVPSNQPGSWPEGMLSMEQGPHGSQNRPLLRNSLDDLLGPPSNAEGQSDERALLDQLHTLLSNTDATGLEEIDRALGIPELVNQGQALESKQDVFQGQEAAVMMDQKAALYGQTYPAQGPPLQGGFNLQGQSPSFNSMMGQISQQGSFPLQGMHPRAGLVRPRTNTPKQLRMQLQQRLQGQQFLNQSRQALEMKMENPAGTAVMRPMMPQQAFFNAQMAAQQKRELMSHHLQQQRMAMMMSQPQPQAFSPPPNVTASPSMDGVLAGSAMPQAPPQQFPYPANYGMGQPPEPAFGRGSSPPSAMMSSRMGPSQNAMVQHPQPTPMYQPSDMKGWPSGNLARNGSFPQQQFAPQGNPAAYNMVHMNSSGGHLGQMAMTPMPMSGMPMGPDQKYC
PolyA inhibitor: inhibitors of polyadenylation in S. cerevisiae | AID 1875 | S. cerevisiae SKY197-pL101 polyadenylation reporter, beta-gal luminescence; efflux-impaired pdr1/pdr3 knockout yeast; score 100 = 6 SD above DMSO | activity score, % at 12 µM | 0.02% of 300,000 active;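 active = lowest replicate activity score at least 50, where 100 means six control SD above control mean; inconclusive = lowest score under 50 but half or more replicates reach 50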;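 also: yeast exposed to compound for 9 h at 30 °C; higher score means more reporter readthrough which indicates perturbed polyadenylation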
Platelet DG rel: platelet dense granule release activity. human platelet-rich plasma, SFLLRN dense granule ATP release, luminescence. inhibition, %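 (compounds screened at 7.5 µM in platelet-rich plasma)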. 0.22% of 300,000 active. AID 1663;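 active = mean replicate score, as percent of positive control, at or above 50; inconclusive = mean below 50 but at least one replicate at or above 50; inactive = mean and every replicate below 50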
HIF activator: HIF pathway transcriptional activation. 0.32% of 300,000 active. AID 1910. activation, % at 7.5 µM (by protocol). U2OS HRE-luciferase reporter, luminescence; normalized: DMSO 0%, desferrioxamine 100%;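 active = mean activation of at least 10% of the iron chelator positive control signal, with at least half of replicates also reaching 10%; inconclusive = mean and replicate majority disagree about reaching 10%; inactive = mean and most replicates under 10%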
AHR activator: activates the human aryl hydrocarbon receptor; activation, % at 5 µM; P35869; 2.5% of 320,000 active; AID 2796; AHR-responsive luciferase reporter cells, luminescence; in the data active = activation above about 47%;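 also: 0% = vehicle wells and 100% = reference agonist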
Starred values were filed as active, the others as inactive; ? = inconclusive; / = not tested or not shown. An excerpt weighted towards active compounds, which were near 2.8% of everything screened.

SMILES	pCIP destab	PolyA inhibitor	Platelet DG rel	HIF activator	AHR activator
O=C(NCC1CCCO1)c1cc(-c2ccccc2F)no1 (centres undefined)	-4	-2	-4	13*	7
Cn1c(CO)nc2c3ccccc3ccc21	/	9	-4	36*	11
CSc1ccc(C(=O)N2CCC(CCC(=O)NCc3ccc(F)cc3)CC2)cc1	1	3	1	-10	/
Cc1ccc(S(=O)(=O)NC2=NCN(CC(=O)O)CN2)cc1	-14	3	-4	0	-1
Cc1nc(C)c(C(=O)N/N=C/c2cc(Br)ccc2O)s1	-7	12	-3	29*	14
Cn1c2ccc(F)cc2c2nc3ccccc3nc21	4	15	5	0	43
O=C(Nc1ccc(F)c(Cl)c1)Nc1csc2ccccc12	-7	-11	-1	0	73*
CCCCNC(=O)CNC(=S)N(CCCN1CCOCC1)Cc1cccs1	4	2	-3	0	-1
COC(=O)c1[nH]c2cc(C)ccc2c1NC(=O)CN1CCN(C(=O)c2ccco2)CC1	-12	-7	-3	/	67*
CCCc1cc(C(=O)NC2CCCC2)no1	-5	9	85*	3	9
Cc1ccc2nc(CCc3ccc(N)cc3)[nH]c2c1	-11	-12	2	5	52*
CC(C)[C@H](NC(=O)c1ccccc1F)C(=O)NC1CCCCCCC1	/	/	/	/	9
Cn1c(/C(C#N)=C(\O)c2cccc(F)c2)nc2ccccc21	0	-2	5	2	63*
COC(=O)CSc1nc2cc3c(cc2cc1C)OCO3	-5	-24	4	0	1
C[C@H](CO)N1C[C@H](C)[C@@H](CN(C)Cc2ccc(C(=O)O)cc2)Oc2ccc(NS(=O)(=O)c3cn(C)cn3)cc2C1=O	/	/	/	/	-1
COc1ccc(N(CC(C)C)S(=O)(=O)c2nnc(NC(=O)CC(C)C)s2)cc1	-18	6	-2	1	/
Cc1csc(=O)n1CC(=O)OCC(=O)NNC(=O)c1ccc(Cl)cc1	/	/	/	/	0
O=C(Nc1ccccc1C(=O)N/N=C/c1ccccc1)c1ccco1	-30	-6	17	1	48*
CC(C)=CCc1c(O)cc2c(c1O)C(=O)CC(c1ccccc1)O2 (centres undefined)	/	-13	1	0	51*
Cc1cc(SCC(=O)NC2CCCC2)nc2ccccc12	-12	-36	4	0	-2
COc1cc(C(=O)O)nc2ccccc12	-2	6	1	0	-2
CCN(CC)CCC(=O)Nc1cccc2c1C(=O)c1ccccc1C2=O	-6	-13	-4	26*	12
O=c1oc2ccccc2c(Nc2ccccc2O)c1[N+](=O)[O-]	-5	16	2	0	11
CSc1nc(C(C)C)ccc1CNC(=O)CC(C)c1ccccc1 (centres undefined)	-4	6	-4	1	1
COc1ccc2oc(C(=O)OCC(=O)N(C)CC(=O)Nc3ccc(F)cc3)c(C)c2c1	/	12	12	0	11
SMILES	pCIP destab	PolyA inhibitor	Platelet DG rel	HIF activator	AHR activator
Cn1nc(-c2ccc(Cl)cc2)c2cc(C(=O)NCCCN3CCOCC3)sc21	1	?	1	/	55*
Cc1cc(NC(=O)c2nn(C)c(C)c2Br)no1	0	-9	-7	2	63*
CCC(CC)c1nnc(NC(=O)c2ccc3c(c2)OCO3)s1	-4	11	15	3	64*
Cc1cc(/C=C2/C(=O)N(C)C(=S)N2C)ccc1N1CCCC1	-122	11	-2	2	63*
Cc1ccc2nc(-c3cccc(N)c3)oc2c1	0	0	23	-1	17
O=C(N/N=C/c1cc(Br)c(O)c(Br)c1O)c1cccnc1	-1	3	2	1	13
COCc1c(C(=O)N/N=C(\C)c2ccc(Cl)s2)nnn1-c1nonc1N	-12	22	-5	29*	2
O=C(O)c1ccc2cccc(O)c2n1	-2	12	2	40*	0
O=C(c1cc(C2CC2)nn1-c1ccccc1)N1CCN(Cc2c(F)cccc2Cl)CC1	/	/	/	/	1
CCOc1ccc(NC(=S)Nc2ccc3nsnc3c2)cc1	0	-12	-1	5	51*
O=C(/C=C/c1cccc(F)c1)Nc1ccc(S(=O)(=O)Nc2ncccn2)cc1	-22	-9	-4	0	54*
COc1ccc(C(=O)Nc2cccc3nc(C)ccc23)c(OC)c1	-3	3	2	-1	72*
N#Cc1ccccc1CSc1nc2ncc(Br)cc2[nH]1	-10	-22	1	/	44
CN(CC(=O)Nc1ccccc1Oc1ccccc1)Cc1ccccc1F	-7	-2	0	129*	4
Cc1ccc(S(=O)(=O)NCC(=O)N/N=C/c2ccccc2O)cc1	-4	20	11	0	2
O=c1[nH]c2ccccc2nc1N1CCOCC1	0	7	0	0	5
CC1CCN(S(=O)(=O)c2ccc(NC(=O)C3CSC4(C)CCC(=O)N34)cc2)CC1 (centres undefined)	/	10	-9	0	1
CCOc1ccc(Nc2nc3ccccc3n2C)cc1	/	-16	4	2	1
Cc1ccc(C(=O)N/N=C\c2cc3c(cc2Br)OCO3)s1	1	10	9	0	47*
COc1ccc(C(C)(C)C)cc1NC(=O)COC(=O)C1=NNC(=O)CC1	/	/	/	/	1
Cc1ccc(C(c2sc3ncnn3c2O)N2CCCCC2)cc1 (centres undefined)	2	13	7	1	6
C/C(=N\NC(=O)c1ccc(O)cc1)c1ccc2c(c1)OCCO2	/	/	/	/	0
FC(F)(F)c1n[nH]c(=S)n1/N=C/c1ccco1	-1	1	32	-1	1
c1ccc(C2=NNC(=NC3CC3)SC2)cc1	0	6	32	/	6
C/C(=N\NC(=O)c1ccccc1O)c1ccc(NC(=O)Cc2ccccc2)cc1	-9	4	17	2	52*
SMILES	pCIP destab	PolyA inhibitor	Platelet DG rel	HIF activator	AHR activator
O=c1c2oc3ccccc3c2[nH]c(=S)n1-c1ccccc1	5	-16	-5	0	66*
O=C(NC1CCCCCCC1)c1ccc2c(c1)OCO2	-12	6	2	0	69*
CCOc1ccc(NC(=O)Nc2ccc3nsnc3c2)cc1	-7	-5	11	1	7
CCCS(=O)(=O)n1nc(-c2ccccc2)cc1N	-6	5	9	0	9
COC(=O)c1[nH]c2cccc(C)c2c1NC(=O)CN1CCN(C(=O)c2ccco2)CC1	-4	3	-4	0	7
COc1ccc(Cl)cc1N/C(N)=N/c1nc(C)cc(C)n1	-18	12	4	0	41
Cc1c(C)c2c(OCC(=O)N3CCC(C(N)=O)CC3)cc3c(c2oc1=O)CCC(C)(C)O3	8	4	6	0	1
